Compounds with a hit are over-represented: about 4% of the library has one in this group of screens.
EBV LMP1 NFkB = EBV LMP1-driven NF-kappaB luciferase reporter inhibitors, primary screen, cell-based, luminescence, single point | LMP1-induced NF-kappaB luciferase reporter cells | inhibition, % at 12.5 µM | 0.69% of 350,000 active | AID 504558, 2011; in the data active means inhibition above about 41%
HIF-2a block = HIF-2a reporter inhibitors, primary screen, luminescence, 786-0 RCC cells; 786-0 RCC cells HIF-2a reporter, luciferase luminescence, overnight; inhibition, % at 18.8 µM; 0.72% of 360,000 active;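 active means inhibition of the luminescence signal of 40% or more relative to plate controls, in a single-dose primary screen at 18.75 µM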
TWEAK-Fn14 inh = inhibitors of TWEAK-Fn14 signaling, primary screen, luciferase reporter cells, uHTS | TWEAK-stimulated Fn14 reporter cells, luciferase luminescence, 8 h | 2% of 360,000 active | inhibition, % at 10 µM; in the data active means inhibition above about 50%
TROY signal inh = inhibitors of TROY-driven NF-kB signaling, primary screen, Q293 LMP1-TROYcd cells, NF-kB luciferase, uHTS | Q293 LMP1-TROYcd NF-kB luciferase reporter, 4 h | inhibition, % at 10 µM | 0.98% of 360,000 active;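 active means compounds whose plate-normalised and pattern-corrected inhibition of the luciferase reporter signal at the single screening dose is 50% or more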
Peg3 prom inh = Peg3 promoter-driven luciferase inhibitors, primary screen, cell-based, HeLa, luciferase luminescence; HeLa PEG-Prom luciferase reporter, overnight; inhibition, % at 20 µM; 1.7% of 360,000 active; AID 588405, 2011;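 active means inhibition of at least 50% at 20 µM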
TRPM1 prom inh = inhibitors of MITF-dependent TRPM1 promoter reporter, primary screen, cell-based, SK-MEL-5, single point, luciferase; SK-MEL-5 TRPM1 promoter luciferase, 24 h; inhibition, % at 12.5 µM; 0.83% of 330,000 active; AID 488899, 2010;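 active means mean inhibition across replicates of 60% or more, whatever share of single replicates reaches that level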
Mdm2-MdmX confirm = retested Mdm2-MdmX interaction blockers, confirmation, cell-based, luminescence, single concentration, set 2. SaOS-2 split-luciferase Mdm2/MdmX complementation. shares compounds with HIF-2a block. inhibition, % at 8 µM. 99% of 740 active;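 active means mean inhibition of the luminescence signal across two replicates at or above 26 percent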
Target sequence (O15151 whole entry, looked up): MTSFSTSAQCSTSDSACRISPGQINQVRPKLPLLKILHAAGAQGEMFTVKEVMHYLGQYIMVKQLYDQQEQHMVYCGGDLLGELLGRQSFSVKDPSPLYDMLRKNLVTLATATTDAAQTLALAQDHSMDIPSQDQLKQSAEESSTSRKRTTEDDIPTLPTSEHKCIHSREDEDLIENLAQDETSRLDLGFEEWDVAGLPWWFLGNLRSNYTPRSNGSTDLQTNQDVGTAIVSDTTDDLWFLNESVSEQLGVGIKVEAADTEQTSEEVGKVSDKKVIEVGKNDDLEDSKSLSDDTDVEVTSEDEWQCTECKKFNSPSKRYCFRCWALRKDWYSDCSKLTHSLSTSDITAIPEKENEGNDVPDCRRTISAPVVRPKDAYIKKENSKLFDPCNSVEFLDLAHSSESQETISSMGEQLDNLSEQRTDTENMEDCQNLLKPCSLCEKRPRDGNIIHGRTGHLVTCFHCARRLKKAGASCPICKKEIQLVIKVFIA
Target sequence (Q00987 whole entry, looked up): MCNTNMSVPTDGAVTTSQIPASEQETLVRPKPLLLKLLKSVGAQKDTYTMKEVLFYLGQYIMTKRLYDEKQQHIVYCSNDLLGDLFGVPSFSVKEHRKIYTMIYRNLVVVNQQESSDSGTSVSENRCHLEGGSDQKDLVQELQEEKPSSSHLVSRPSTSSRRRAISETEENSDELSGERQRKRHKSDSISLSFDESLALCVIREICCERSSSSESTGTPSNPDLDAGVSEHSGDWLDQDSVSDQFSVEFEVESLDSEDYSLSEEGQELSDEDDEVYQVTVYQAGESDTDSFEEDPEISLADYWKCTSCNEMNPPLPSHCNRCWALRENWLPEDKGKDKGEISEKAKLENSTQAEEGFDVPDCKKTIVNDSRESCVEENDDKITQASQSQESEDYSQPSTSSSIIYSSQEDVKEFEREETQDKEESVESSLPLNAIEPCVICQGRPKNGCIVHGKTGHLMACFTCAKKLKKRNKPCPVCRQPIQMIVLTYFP
HIF-2a inh conf = HIF-2a reporter inhibitor retest, confirmation, luminescence, 786-0 RCC cells; shares compounds with HIF-2a block; HIF-2a luciferase reporter luminescence, overnight; inhibition, % at 18.8 µM; AID 651580, 2012; 56% of 1,800 active;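 active means mean inhibition across four replicates of at least 40 percent at the single tested concentration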
HIF-1a cs = HIF-1a luciferase reporter signal reduction – MiaPaCa-2 cells, single concentration, counter-screen for HIF-2a inhibitor project, confirmation; AID 651589, 2012; 72% of 1,800 active; inhibition, % at 18.8 µM; MiaPaCa-2 HIF-1a luciferase reporter, desferoxamine, overnight; shares compounds with HIF-2a block;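 active means mean inhibition of the reporter signal across four replicates at the single tested dose of 50% or more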
Large screens that a line does not name were inactive (follow-up assays come after a bar, where shown).

O=C(Nc1nnc([C@@H]2C[C@H](O)[C@@H](CO)O2)s1)NC1CCCCC1	none (no result: EBV LMP1 NFkB, TRPM1 prom inh)
Cc1ccc(S(=O)(=O)NCc2ccc(C(=O)NC3CCC(O)CC3)cc2)cc1C (stereo not drawn)	none
CSc1nnc(-c2sc3cc(C(F)(F)F)cnc3c2-c2ccccc2)n1C	HIF-2a block 41 | HIF-2a inh conf inactive | HIF-1a cs 55
Clc1ccc(CN2C3=NCCCN3c3ccccc32)c(Cl)c1	none
CC1CN(C(=O)c2ccc(NS(=O)(=O)c3ccc(C(C)(C)C)cc3)cc2)CC(C)O1 (stereo not drawn)	none
Cc1c(C(=O)N/N=C/c2c(O)ccc3ccccc23)nnn1-c1nonc1N	none | Mdm2-MdmX confirm 92
CCOC(=O)c1c(NC(=O)c2c(-c3ccccc3)noc2C)sc(C)c1-c1ccccc1	none | Mdm2-MdmX confirm 102
NC(=O)c1ccc(NC(=O)C#Cc2ccccc2)cc1	TWEAK-Fn14 inh 89, Peg3 prom inh 58 | Mdm2-MdmX confirm 101
CC(C)NC(=O)NC(=O)COC(=O)CCCSc1nc2ccccc2s1	none
CCOC(=O)CS(=O)(=O)c1nc(-c2ccc(F)cc2)cc(C(F)(F)F)n1	EBV LMP1 NFkB 69, HIF-2a block 93, TWEAK-Fn14 inh 57, TROY signal inh 51, Peg3 prom inh 100, TRPM1 prom inh 99 | Mdm2-MdmX confirm 99
CC(C)=CCC/C(C)=C/CNC(=O)C[C@H]1C[C@H](C(=O)N2CCOCC2)[C@@]2(CCC3CCCC3)c3[nH]c4cc(CCC(=O)N(C)C)ccc4c3CCN2C1=O	HIF-2a block 79.6 | HIF-2a inh conf inactive | HIF-1a cs 105.7
CC(C)(C)c1ccc(C(=O)NCCCN2CCN(CCCNC(=O)c3ccc(C(C)(C)C)cc3)CC2)cc1	HIF-2a block 73, Peg3 prom inh 109, TRPM1 prom inh 90 | Mdm2-MdmX confirm 102
COc1ccc(C(=O)CCC(=O)O)c(C)c1	none
NC(=O)c1sc2nc3c(c(-c4cccs4)c2c1N)CCCCC3	EBV LMP1 NFkB 72, TWEAK-Fn14 inh 76 | Mdm2-MdmX confirm 95
O=C(Nc1cccc(C(=O)O)c1)Nc1ccccc1Cl	EBV LMP1 NFkB inconclusive, HIF-2a block 40.1 | HIF-2a inh conf inactive | HIF-1a cs inactive
COc1cc(-c2cc(NC=O)c3ncc(-c4ccc(F)cc4)n3c2)cc(OC)c1OC	none (no result: EBV LMP1 NFkB, TRPM1 prom inh)
CN1CCN(c2c([N+](=O)[O-])cnc3ccccc23)CC1	none
O=C(/C=C\Nc1ccccn1)c1ccc(Cl)cc1	HIF-2a block 46, TWEAK-Fn14 inh 87 | HIF-2a inh conf inactive | HIF-1a cs inactive
O=C(OC1CC2CC1[C@H]1CCCCN1C2=O)N1CCN(C(=O)c2ccccc2)CC1 (stereo partly drawn)	none (no result: EBV LMP1 NFkB, Peg3 prom inh, TRPM1 prom inh)
CC(=O)Nc1ccc(N(C(=O)c2ccccn2)C(C(=O)NC2CCCCC2)c2ccc(F)cc2)cc1 (stereo not drawn)	none

From PubChem BioAssay
